IP6K1 inhibitor = Primary qHTS assay for small molecule inhibitors of Inositol hexaphosphate kinase 1 (IP6K1). IP6K1 kinase, ADP-Glo luminescence, 2 h; hits give low values. activity change, % (series mostly up to about 58 µM). actives 0.81% (n = 140,000). AID 1645851, 2021; in the data active means activity change below about -25%
Target sequence (Q92551 whole entry, looked up): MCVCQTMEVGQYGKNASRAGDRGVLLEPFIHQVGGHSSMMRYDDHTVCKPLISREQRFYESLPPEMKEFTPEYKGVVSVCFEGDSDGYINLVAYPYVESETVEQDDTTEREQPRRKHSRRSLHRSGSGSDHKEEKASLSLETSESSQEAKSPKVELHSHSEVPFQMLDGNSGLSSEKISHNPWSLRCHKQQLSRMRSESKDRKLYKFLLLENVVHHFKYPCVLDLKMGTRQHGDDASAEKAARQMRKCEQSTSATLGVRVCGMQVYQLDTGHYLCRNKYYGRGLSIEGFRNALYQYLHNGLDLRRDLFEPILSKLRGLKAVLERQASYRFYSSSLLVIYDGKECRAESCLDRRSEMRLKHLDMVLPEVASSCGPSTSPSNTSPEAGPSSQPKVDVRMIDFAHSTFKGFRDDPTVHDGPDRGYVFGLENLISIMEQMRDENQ
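ADP-Glo luminescence measures ADP made by human IP6K1 during a 2 h RT reaction with ATP/IP6 (mix at 1.3 mM/130 uM); top library doses 57.5 and 19.1 uM final.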
GPT2 inh = Primary qHTS assay for inhibitors of Glutamate pyruvate transaminase 2 (GPT2); Alanine aminotransferase 2 (Homo sapiens), Q8TD30; Potency, µM (top dose mostly 57.7 µM), inactives show at the top dose activity change, negative = inhibition, most hits filed as inhibitors; actives 0.25% (n = 100,000); Recombinant GPT2, coupled pyruvate oxidase/HRP Amplex Red fluorescence; further: potency means the concentration at half of the fitted maximal effect; nearly all actives have a fitted effect of over 60% in size
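Fluorescence read-out: pyruvate from GPT2 turnover coupled to pyruvate oxidase, HRP and Amplex Red (0.2mM ThPP, 0.2U/mL PO and HRP, 50uM Amplex final). Substrates 250uM a-KG, 2mM L-alanine; enzyme 10ng/uL; 30 min RT.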
HEK293 viab = GF-AFC viability counterscreen for inhibitors of alpha-synuclein gene (SNCA) expression; HEK-293-SNCA-luc viability, GF-AFC fluorescence, 24 h; Potency, µM (top dose mostly 57.1 µM), inactives show at the highest dose activity change, negative = cytotoxicity, hits mostly cytotoxic; actives 0.12% (n = 150,000); AID 1671193, 2021;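 further: potency means the concentration at half of the fitted maximal effect; 0% = DMSO-treated cells and -100% = medium-only wells without cells; nearly all actives have a fitted effect of over 30% in size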
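Cytotoxicity counterscreen: after 24 h compound treatment of genome-edited SNCA-luciferase HEK-293 cells, live-cell protease substrate GF-AFC read by fluorescence after 30 min; activity scaled between DMSO (0%) and medium-only (-100%), curves Hill-fitted.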
SNCA expr inh = Primary qHTS assay for inhibitors of alpha-synuclein gene (SNCA) expression. actives 0.17% (n = 140,000). HEK-293 SNCA-luciferase knock-in, luminescence, 24 h. Potency, µM (titrated, usually from 57.2 µM), for the others: top-dose activity change, negative = inhibition, hits mostly inhibitors;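 further: potency means the concentration at half of the fitted maximal effect; plate controls were DMSO cells for no effect and cell-free wells for full effect; nearly all actives have a fitted effect of over 45% in size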
IP6K1 inh cnf = Confirmatory qHTS assay for small molecule inhibitors of Inositol hexaphosphate kinase 1 (IP6K1) | shares compounds with IP6K1 inhibitor | actives 13% (n = 1,200) | AID 1645852, 2021 | Potency, µM (highest dose often 49 µM), without a hit: top-dose activity change, negative = inhibition, actives largely listed as inhibitors | recombinant IP6K1 kinase, ADP-Glo luminescence, 2 h; further: potency means the concentration at half of the fitted maximal effect; nearly all actives have a fitted effect of over 65% in size
* marks the source's active call; other numbers are inactive results; ! = not active in a repeat; [ ] = remark or other dose. Most compounds without a hit are left out; they make up all but 1% or so of the library. Unless noted, the call rests on the fitted dose curve; in most records, active means well fitted curve in the direction sought with a large enough effect; inconclusive means small, poorly fitted or top-dose-only effect, or another doubt; inactive means no such curve, though single readings can be large; an effect the other way counts as inactive or inconclusive. Unless noted, on the % scale 0 is the no-effect control and ±100 the full control effect.

Screening COc1cc2c(cc1Oc1ccccc1)NC(=O)C21CCN(C(=O)c2cccc(O)c2)CC1 returned IP6K1 inhibitor -13.1, GPT2 inh inconclusive, HEK293 viab inconclusive and SNCA expr inh inconclusive.
CC(C)(O)C=CC(=O)[C@](C)(O)[C@H]1[C@H](O)C[C@]2(C)[C@@H]3CC=C4[C@@H](C=C(O)C(=O)C4(C)C)[C@]3(C)C(=O)C[C@@]12C was read as GPT2 inh inconclusive, HEK293 viab inconclusive and SNCA expr inh 13.6µM*.
For CCOC(=O)[C@H]1CN(C(=O)COc2ccccc2)[C@]2(C)C(=O)N(CCOC(C)=O)c3ccccc3[C@H]12 the results were IP6K1 inhibitor -6.5.
`Cc1nc(-c2cccs2)cc([C@H]2CN3CC[C@H]2C[C@@H]3CO)n1` gave IP6K1 inhibitor 8.0, GPT2 inh -9.6%[88.5 µM], HEK293 viab -24.8%[87.6 µM] and SNCA expr inh 3.55µM*.
CN1CCCCC1Cn1cc(C(=O)c2cc([N+](=O)[O-])ccc2I)c2ccccc21 (stereo not given) was read as IP6K1 inhibitor 16.8, GPT2 inh inconclusive and HEK293 viab 23.8µM*.
For OC[C@@H]1[C@@H](c2ccccc2)CN2CCN(Cc3ccccc3)C[C@H]12 the results were IP6K1 inhibitor 0.2.
`O=c1oc2ccccc2c(O)c1Cc1c(O)c2ccccc2oc1=O` gave IP6K1 inhibitor -25.1*, GPT2 inh 0.6%, HEK293 viab -10.6%[23.9 µM] and SNCA expr inh -1.9%[25.6 µM].
`CC(=O)Nc1ccc(S(=O)(=O)NC[C@H]2C[C@@H]3CCN2C[C@@H]3c2cc(-c3ccc(N(C)C)cc3)nc(C)n2)cc1` gave IP6K1 inhibitor 7.8, GPT2 inh inactive, HEK293 viab -12.2% and SNCA expr inh -21.1%.
`CCCCCOc1cc2c(cc1-c1cc(/C=C/C(=O)O)ccc1O)C(C)(C)CCC2(C)C` gave IP6K1 inhibitor -27.1*, GPT2 inh 1.2%, HEK293 viab inconclusive and IP6K1 inh cnf inconclusive.
Cn1nc(-c2ccc3ccccc3c2)cc1[C@H]1CN2CC[C@H]1C[C@@H]2CNS(=O)(=O)c1cccs1 was read as IP6K1 inhibitor -8.3, GPT2 inh -29.7%, HEK293 viab 4.8% and SNCA expr inh -11.8%.
For N=c1c2c(-c3ccccc3)c(-c3ccccc3)n(Cc3ccccc3)c2ncn1C1CCC(O)CC1 (stereo not given) the results were GPT2 inh inactive, HEK293 viab -0.9%, SNCA expr inh inconclusive and IP6K1 inh cnf -9.6%[115 µM].
For Cc1nc(-c2ccco2)cc([C@H]2CN3CC[C@H]2C[C@@H]3CNC(=O)NC2CCCCC2)n1 the results were IP6K1 inhibitor -7.2, GPT2 inh inactive, HEK293 viab -15.3%[87.6 µM] and SNCA expr inh -5.0%[87.6 µM].
Screening CC(N)Cc1c[nH]c2ccccc12 (stereo not given) returned IP6K1 inhibitor 11.0, GPT2 inh -10.5% and HEK293 viab 3.0%.
Screening CC1=C(O)C(=O)C=C2C1=CC=C1[C@@]2(C)CC[C@@]2(C)[C@@H]3C[C@](C)(C(=O)O)CC[C@]3(C)CC[C@]12C returned GPT2 inh -12.2%, HEK293 viab 21.5µM* and SNCA expr inh 7.64µM*.
For CSc1cccc(NC(=O)NC[C@H]2C[C@@H]3CCN2C[C@@H]3CN2CCC(Cc3ccccc3)CC2)c1 the results were IP6K1 inhibitor -10.3, GPT2 inh 1.4%, HEK293 viab -0.4% and SNCA expr inh -0.6%.
`Cc1[nH]nc2ccc(-c3cncc(OC[C@@H](N)Cc4c[nH]c5ccccc45)c3)cc12` gave IP6K1 inhibitor 4.6, GPT2 inh inconclusive, HEK293 viab 19.2µM*! and SNCA expr inh 0.108µM*.
O=C(Nc1ccccc1)Nc1ccc2n(c1=O)C[C@H]1C[C@@H]2CN(C(=O)c2cccs2)C1 was read as IP6K1 inhibitor 8.4, GPT2 inh 2.5%[88.5 µM], HEK293 viab -5.0%[87.6 µM] and SNCA expr inh 20.9%[87.6 µM].
For CC(C)(O)/C=C/C(=O)[C@](C)(O)[C@H]1[C@H](O)C[C@@]2(C)[C@@H]3CC=C4[C@@H](C[C@H](O)C(=O)C4(C)C)[C@]3(C)C(=O)C[C@]12C the results were IP6K1 inhibitor 8.2, GPT2 inh inactive and HEK293 viab inconclusive.
Screening COc1cc2c(cc1OCc1ccccc1)NC(=O)C21CCN(Cc2nccs2)CC1 returned IP6K1 inhibitor -33.4*, GPT2 inh inconclusive, HEK293 viab -17.2%[87.6 µM], SNCA expr inh 34.8%[87.6 µM] and IP6K1 inh cnf inconclusive.
For CCOC(=O)CC(SP(=S)(OC)OC)C(=O)OCC (stereo not given) the results were IP6K1 inhibitor -69.9*!, GPT2 inh inconclusive, HEK293 viab -5.4%[23.9 µM], SNCA expr inh 2.3%[25.6 µM] and IP6K1 inh cnf 17.8µM*.
Cc1nc(-c2cccs2)cc([C@H]2CN3CC[C@H]2C[C@@H]3CNC(=O)C(C)(C)C)n1 was read as IP6K1 inhibitor 23.2, GPT2 inh -20.5%[88.5 µM], HEK293 viab 8.1%[87.6 µM] and SNCA expr inh -27.1%[87.6 µM].
Screening COc1cc2c(cc1OCc1ccncc1)NC(=O)C21CCN(Cc2ccccc2)CC1 returned IP6K1 inhibitor -22.1, GPT2 inh 2.8%[88.5 µM], HEK293 viab -11.1%[87.6 µM] and SNCA expr inh -18.9%[87.6 µM].
Screening COc1cc2c(cc1OCc1ccccc1)N(C(=O)C1CCC(C)CC1)CC21CCN(C)CC1 (stereo not given) returned IP6K1 inhibitor -7.8, GPT2 inh 3.6%, HEK293 viab inconclusive and SNCA expr inh inconclusive.
`CN(C)CCc1c[nH]c2cccc(O)c12` gave IP6K1 inhibitor -3.4, GPT2 inh 10µM*, HEK293 viab 29.3% and SNCA expr inh 1.9%.
`CCOC(=O)[C@@H]1[C@H]2c3ccccc3N(CCOC)C(=O)[C@H]2N(C(=O)CC(C)C)[C@@H]1c1ccccc1` gave IP6K1 inhibitor 2.0.
Screening COCCn1c(C)cc(C(=O)N2[C@H]3CC[C@@H]2c2cnc(-c4ccc(F)cc4)nc2C3)c1C returned IP6K1 inhibitor 11.7, GPT2 inh -10.3%, HEK293 viab inconclusive and SNCA expr inh 25.1µM*.
CN(N=O)c1ccc(O)c(O)c1 was read as GPT2 inh 3.16µM*, HEK293 viab -29.4% and SNCA expr inh -17.2%.
CCOC(=O)[C@H]1CN(S(=O)(=O)c2ccccc2)[C@]2(C)C(=O)N(CC3CC3)c3ccccc3[C@H]12 was read as IP6K1 inhibitor -9.7, GPT2 inh inactive, HEK293 viab -13.8%[23.9 µM] and SNCA expr inh -20.7%[25.6 µM].
`Cc1nc(-c2cccs2)cc([C@H]2CN3CC[C@H]2C[C@@H]3COC(=O)Nc2cccc(C(F)(F)F)c2)n1` gave IP6K1 inhibitor 5.7, GPT2 inh 2.9%, HEK293 viab inconclusive and SNCA expr inh inconclusive.
